# Assay results reported in ChEMBL document CHEMBL2218924, “A broad activity screen in support of a chemogenomic map for kinase signalling research and drug discovery” (Biochem J, 2013).
# Experiments:
# [1] = target: T1, Serine/threonine-protein kinase TBK1 (Homo sapiens) (UniProt Q9UHD2); conditions: at 10 µM
# T1 sequence (whole entry): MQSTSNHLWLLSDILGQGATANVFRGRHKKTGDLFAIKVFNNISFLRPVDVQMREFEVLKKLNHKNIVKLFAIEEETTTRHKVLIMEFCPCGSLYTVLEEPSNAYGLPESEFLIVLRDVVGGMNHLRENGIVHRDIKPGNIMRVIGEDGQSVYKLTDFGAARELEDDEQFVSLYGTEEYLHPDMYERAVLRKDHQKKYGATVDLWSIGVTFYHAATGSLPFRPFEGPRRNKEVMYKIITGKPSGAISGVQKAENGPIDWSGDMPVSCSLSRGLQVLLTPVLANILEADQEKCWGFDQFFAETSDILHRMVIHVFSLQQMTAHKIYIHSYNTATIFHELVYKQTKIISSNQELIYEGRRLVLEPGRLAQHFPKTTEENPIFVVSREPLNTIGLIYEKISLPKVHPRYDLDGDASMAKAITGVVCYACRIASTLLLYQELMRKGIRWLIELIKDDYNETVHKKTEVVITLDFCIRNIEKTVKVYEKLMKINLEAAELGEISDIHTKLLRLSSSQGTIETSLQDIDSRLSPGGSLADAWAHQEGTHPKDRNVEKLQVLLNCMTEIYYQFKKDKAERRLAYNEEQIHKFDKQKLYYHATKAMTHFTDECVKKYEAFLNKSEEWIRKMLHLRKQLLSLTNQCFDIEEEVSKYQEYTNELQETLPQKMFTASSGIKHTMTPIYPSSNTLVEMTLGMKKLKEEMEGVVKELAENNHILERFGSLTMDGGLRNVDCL
# [2] = target: T2, TGF-beta receptor type-1 (Homo sapiens) (UniProt P36897); conditions: at 1 µM
# T2 sequence (whole entry): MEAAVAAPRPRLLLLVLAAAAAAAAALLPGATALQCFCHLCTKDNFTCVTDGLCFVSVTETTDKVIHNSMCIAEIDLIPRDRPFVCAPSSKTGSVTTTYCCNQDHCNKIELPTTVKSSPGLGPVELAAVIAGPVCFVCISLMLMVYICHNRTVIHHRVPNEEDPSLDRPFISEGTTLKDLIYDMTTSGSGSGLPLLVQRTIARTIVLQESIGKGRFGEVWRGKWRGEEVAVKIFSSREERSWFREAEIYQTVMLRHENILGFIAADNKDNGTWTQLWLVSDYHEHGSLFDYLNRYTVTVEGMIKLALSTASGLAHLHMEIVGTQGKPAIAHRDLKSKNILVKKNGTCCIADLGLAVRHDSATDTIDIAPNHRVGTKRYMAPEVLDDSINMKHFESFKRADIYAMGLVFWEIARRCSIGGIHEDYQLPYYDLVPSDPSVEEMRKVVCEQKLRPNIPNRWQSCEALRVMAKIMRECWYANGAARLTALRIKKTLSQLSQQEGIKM
# [3] = target: T2, TGF-beta receptor type-1 (Homo sapiens); conditions: at 10 µM
# [4] = target: Insulin-like growth factor 1 receptor (Homo sapiens) (UniProt P08069); conditions: at 1 µM
# Insulin-like growth factor 1 receptor (Homo sapiens), sequence (P08069 31-736 limits assumed): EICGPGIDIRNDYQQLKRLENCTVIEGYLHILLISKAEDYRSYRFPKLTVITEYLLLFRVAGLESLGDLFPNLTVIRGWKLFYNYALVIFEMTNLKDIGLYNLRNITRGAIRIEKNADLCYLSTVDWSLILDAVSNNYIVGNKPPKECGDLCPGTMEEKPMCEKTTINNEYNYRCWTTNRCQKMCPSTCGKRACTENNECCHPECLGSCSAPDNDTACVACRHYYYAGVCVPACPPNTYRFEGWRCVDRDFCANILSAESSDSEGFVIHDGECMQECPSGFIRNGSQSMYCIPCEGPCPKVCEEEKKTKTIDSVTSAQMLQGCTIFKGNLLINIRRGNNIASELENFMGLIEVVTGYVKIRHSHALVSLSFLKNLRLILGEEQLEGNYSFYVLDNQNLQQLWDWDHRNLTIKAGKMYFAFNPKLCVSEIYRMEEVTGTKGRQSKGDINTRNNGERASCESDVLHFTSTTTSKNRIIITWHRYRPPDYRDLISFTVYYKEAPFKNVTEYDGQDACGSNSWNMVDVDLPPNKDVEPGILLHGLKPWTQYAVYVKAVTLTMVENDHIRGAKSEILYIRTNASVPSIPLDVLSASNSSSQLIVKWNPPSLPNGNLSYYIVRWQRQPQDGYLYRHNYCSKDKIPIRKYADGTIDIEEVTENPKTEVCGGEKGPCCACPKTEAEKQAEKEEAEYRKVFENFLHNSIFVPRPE
# Insulin-like growth factor 1 receptor (Homo sapiens), sequence (P08069 741-1367 limits assumed): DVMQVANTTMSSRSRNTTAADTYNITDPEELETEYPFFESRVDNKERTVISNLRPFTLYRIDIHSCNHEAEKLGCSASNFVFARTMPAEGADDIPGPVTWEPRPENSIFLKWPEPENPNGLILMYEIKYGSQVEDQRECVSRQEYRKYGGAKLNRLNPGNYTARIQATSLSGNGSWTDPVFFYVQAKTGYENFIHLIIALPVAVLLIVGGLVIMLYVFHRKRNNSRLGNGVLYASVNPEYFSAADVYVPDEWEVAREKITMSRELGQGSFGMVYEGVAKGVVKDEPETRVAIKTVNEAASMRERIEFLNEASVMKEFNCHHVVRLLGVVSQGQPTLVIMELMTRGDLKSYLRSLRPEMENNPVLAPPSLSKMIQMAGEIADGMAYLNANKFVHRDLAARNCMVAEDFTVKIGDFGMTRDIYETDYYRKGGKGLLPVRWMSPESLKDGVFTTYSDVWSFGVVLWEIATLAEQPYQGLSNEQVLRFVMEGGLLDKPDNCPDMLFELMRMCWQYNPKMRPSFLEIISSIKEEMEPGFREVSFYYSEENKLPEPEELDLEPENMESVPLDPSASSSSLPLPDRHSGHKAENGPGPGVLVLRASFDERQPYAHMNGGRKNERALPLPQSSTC
# [5] = target: Insulin-like growth factor 1 receptor (Homo sapiens) (UniProt P08069); conditions: at 10 µM
# [6] = target: T3, Inhibitor of nuclear factor kappa-B kinase subunit alpha (Homo sapiens) (UniProt O15111); conditions: at 1 µM
# T3 sequence (whole entry): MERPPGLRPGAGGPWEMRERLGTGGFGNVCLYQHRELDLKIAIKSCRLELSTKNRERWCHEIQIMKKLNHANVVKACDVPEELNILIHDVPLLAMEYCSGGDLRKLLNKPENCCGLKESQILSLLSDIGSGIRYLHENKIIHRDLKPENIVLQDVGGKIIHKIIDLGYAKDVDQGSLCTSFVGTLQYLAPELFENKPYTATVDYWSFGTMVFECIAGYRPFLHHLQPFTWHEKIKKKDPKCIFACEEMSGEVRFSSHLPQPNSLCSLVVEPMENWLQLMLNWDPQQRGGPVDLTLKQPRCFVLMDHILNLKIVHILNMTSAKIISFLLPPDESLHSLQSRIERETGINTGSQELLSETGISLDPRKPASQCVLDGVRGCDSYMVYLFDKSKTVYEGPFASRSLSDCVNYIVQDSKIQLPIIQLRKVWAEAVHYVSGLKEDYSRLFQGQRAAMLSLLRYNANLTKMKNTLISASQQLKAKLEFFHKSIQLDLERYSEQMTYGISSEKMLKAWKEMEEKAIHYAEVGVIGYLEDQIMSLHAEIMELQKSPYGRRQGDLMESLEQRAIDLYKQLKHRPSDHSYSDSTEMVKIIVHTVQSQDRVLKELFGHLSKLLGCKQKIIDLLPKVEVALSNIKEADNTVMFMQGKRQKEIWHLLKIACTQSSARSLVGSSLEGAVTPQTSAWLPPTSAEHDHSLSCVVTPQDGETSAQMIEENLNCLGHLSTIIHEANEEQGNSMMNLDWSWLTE
# [7] = target: T3, Inhibitor of nuclear factor kappa-B kinase subunit alpha (Homo sapiens); conditions: at 10 µM
# [8] = target: T4, Inhibitor of nuclear factor kappa-B kinase subunit beta (Homo sapiens) (UniProt O14920); conditions: at 1 µM
# T4 sequence (whole entry): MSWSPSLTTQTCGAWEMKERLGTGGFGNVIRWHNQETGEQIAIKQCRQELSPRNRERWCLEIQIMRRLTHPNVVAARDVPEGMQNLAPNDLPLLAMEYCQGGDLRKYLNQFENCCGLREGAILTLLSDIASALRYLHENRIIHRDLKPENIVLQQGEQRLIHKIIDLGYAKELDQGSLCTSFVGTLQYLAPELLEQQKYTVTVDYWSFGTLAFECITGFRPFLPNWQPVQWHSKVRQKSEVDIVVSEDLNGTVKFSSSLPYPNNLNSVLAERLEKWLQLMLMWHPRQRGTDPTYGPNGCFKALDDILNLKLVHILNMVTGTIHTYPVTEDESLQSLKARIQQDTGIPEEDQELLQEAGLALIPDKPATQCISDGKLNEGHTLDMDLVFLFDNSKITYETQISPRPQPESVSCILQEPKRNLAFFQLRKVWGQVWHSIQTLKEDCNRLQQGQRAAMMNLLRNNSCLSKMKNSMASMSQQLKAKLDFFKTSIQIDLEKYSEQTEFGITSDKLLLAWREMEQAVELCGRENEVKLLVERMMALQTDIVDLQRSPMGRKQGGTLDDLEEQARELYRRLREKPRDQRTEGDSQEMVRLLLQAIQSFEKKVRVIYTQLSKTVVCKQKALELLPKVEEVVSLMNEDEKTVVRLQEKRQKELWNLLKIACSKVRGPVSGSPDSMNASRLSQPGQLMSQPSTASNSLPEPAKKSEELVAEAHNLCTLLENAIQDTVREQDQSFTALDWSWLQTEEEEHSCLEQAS
# [9] = target: T4, Inhibitor of nuclear factor kappa-B kinase subunit beta (Homo sapiens); conditions: at 10 µM
# [10] = target: Insulin receptor (Homo sapiens) (UniProt P06213); conditions: at 1 µM
# Insulin receptor (Homo sapiens), sequence (P06213 28-758 limits assumed): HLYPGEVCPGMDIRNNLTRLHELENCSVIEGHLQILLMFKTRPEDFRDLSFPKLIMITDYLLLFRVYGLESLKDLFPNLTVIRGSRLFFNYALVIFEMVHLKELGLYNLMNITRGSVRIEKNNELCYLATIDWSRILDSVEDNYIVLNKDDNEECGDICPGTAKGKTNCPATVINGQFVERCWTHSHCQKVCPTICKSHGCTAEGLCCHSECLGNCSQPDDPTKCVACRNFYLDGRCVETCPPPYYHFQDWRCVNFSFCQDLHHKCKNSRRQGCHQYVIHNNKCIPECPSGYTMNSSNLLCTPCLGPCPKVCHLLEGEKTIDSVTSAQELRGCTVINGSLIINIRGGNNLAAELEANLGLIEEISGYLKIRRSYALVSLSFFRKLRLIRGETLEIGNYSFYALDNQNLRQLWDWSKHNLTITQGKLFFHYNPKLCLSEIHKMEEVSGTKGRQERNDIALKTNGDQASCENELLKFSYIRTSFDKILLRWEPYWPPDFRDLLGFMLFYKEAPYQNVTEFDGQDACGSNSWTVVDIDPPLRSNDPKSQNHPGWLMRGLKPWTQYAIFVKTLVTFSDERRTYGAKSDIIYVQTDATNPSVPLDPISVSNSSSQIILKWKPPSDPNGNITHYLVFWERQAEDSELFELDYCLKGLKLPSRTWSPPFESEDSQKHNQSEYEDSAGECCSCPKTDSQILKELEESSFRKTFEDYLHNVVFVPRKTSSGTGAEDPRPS
# Insulin receptor (Homo sapiens), sequence (P06213 763-1382 limits assumed): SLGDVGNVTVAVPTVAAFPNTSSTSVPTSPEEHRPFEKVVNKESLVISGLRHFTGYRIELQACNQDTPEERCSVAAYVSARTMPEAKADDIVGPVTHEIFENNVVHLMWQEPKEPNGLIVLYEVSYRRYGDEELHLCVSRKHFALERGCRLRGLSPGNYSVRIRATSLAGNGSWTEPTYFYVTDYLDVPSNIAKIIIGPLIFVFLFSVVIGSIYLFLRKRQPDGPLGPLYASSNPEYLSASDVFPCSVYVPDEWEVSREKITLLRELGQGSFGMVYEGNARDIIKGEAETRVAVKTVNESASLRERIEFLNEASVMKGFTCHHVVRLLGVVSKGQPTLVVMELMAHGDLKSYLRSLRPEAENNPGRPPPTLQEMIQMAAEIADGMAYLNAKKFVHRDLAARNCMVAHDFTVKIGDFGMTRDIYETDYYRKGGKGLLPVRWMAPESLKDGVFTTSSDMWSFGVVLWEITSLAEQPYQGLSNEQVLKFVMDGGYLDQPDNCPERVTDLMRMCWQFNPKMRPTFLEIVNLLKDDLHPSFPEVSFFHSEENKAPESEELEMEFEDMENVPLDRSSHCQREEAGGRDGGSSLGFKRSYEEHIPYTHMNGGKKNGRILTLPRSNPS
structure (smiles),measurement,setting,value
c1ccc2c(-c3ccncc3)c[nH]c2c1,residual activity,[1],51%
same,residual activity,[2],87%
same,residual activity,[3],88%
same,residual activity,[4],88%
same,residual activity,[5],79%
same,residual activity,[6],97%
same,residual activity,[7],69%
same,residual activity,[8],105%
same,residual activity,[9],73%
same,residual activity,[10],110%
